Measurements published in PubChem BioAssay.
Calls of active or inactive are those of the source. Unless noted, the rule behind the calls is not given here.

Legend:
[1] = anti-His antibody binders, primary screen, artefact control for SMM control protein annotation, biochemical, small-molecule microarray, 635 nm fluorescence (AID 1128); conditions: anti-His Alexa647 antibody binding, higher = more signal;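 note: score merges feature fluorescence with signal-to-noise for each printed compound spot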
[2] = system: Human papillomavirus type 1a E7 protein (residues 1-88); assay: HPV1a E7 small-molecule binders, primary screen, biochemical, small-molecule microarray, residues 1-88, 635 nm (AID 1129); conditions: small-molecule microarray binding, fluorescence 635 nm; higher = more signal
[3] = target: Focal adhesion kinase 1 (Homo sapiens) (UniProt Q05397); assay: small-molecule microarray binders of FAK, primary screen, biochemical, 635/667 nm fluorescence, BSA, DTT (AID 1130); conditions: PTK2 binding, 635 nm fluorescence, higher = more signal;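 note: composite of spot emission at 667 nm and signal to noise over triplicate slides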
Sequence of Focal adhesion kinase 1 (Homo sapiens) (Q05397 whole entry, looked up): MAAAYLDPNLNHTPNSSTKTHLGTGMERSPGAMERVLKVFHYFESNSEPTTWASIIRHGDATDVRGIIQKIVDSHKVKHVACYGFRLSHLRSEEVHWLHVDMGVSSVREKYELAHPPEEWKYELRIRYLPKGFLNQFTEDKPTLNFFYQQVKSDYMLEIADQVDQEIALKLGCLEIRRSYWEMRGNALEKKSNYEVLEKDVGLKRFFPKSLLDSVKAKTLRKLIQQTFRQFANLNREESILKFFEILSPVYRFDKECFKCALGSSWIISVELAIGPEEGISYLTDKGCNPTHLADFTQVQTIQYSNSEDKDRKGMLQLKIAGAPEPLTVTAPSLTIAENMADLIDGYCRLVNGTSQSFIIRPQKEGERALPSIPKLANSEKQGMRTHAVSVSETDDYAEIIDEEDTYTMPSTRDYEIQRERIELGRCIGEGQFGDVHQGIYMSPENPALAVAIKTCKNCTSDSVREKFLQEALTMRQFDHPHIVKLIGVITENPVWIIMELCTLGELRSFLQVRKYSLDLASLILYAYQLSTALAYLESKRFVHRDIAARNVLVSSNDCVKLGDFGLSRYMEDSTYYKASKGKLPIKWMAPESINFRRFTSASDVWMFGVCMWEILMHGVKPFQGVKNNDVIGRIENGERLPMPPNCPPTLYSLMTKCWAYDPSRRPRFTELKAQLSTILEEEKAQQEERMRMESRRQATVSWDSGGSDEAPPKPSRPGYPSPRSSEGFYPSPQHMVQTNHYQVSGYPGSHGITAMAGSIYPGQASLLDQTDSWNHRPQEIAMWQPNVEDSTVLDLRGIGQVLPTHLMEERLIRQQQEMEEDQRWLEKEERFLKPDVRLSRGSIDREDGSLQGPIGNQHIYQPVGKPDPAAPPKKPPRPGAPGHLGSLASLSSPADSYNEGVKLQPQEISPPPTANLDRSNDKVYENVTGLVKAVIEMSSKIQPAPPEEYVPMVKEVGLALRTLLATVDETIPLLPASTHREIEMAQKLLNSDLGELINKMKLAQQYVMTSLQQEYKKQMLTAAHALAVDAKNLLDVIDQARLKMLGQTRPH

[4] = system: Fibrinogen (Alexa647-labelled); assay: fibrinogen binders on compound microarrays, profiling panel, artefact control for SMM control-protein annotation, biochemical, small-molecule microarray, 635/667 nm fluorescence (AID 1131); conditions: fibrinogen-A647 binding fluorescence, higher = more signal;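 note: z-score merges 667 nm fluorescence with per-spot signal-to-noise over triplicate slides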
[5] = target: Follistatin (Homo sapiens) (UniProt P19883); assay: follistatin binders on small-molecule microarrays, primary screen, biochemical, small-molecule microarray, 635/667 nm fluorescence (AID 1132); conditions: FST binding, 635 nm fluorescence, higher = more signal
Sequence of Follistatin (Homo sapiens) (P19883 whole entry, looked up): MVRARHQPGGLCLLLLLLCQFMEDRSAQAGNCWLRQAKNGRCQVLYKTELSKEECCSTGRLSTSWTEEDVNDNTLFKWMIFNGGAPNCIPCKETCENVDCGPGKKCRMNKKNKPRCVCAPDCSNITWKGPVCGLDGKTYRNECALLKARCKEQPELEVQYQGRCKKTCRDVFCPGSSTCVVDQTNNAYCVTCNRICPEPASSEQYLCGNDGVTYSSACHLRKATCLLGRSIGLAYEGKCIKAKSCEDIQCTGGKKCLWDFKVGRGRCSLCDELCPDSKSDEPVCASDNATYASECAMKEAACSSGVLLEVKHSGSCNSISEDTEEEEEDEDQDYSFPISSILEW

[6] = target: Fibroblast growth factor 2 (Homo sapiens) (UniProt P09038); assay: FGF2 binders on small-molecule microarrays, primary screen, biochemical, small-molecule microarray, 635/667 nm fluorescence (AID 1133); conditions: small-molecule microarray binding, FGF2, fluorescence 635/667; higher = more signal
Sequence of Fibroblast growth factor 2 (Homo sapiens) (P09038 whole entry, looked up): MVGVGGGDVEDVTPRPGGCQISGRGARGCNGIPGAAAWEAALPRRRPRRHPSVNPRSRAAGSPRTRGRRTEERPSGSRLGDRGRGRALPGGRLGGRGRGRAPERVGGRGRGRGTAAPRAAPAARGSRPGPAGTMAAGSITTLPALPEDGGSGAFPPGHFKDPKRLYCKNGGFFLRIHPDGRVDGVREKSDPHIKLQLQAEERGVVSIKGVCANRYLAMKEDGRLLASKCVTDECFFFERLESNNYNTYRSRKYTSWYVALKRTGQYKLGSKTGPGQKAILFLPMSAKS

[7] = mitochondrial membrane potential change in A549 cells, profiling panel, cell-based, JC-1 fluorescence, basal, 24 h, 100 nL (AID 1138); conditions: higher = more signal;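 note: A549 lung adenocarcinoma cells under basal conditions with no added stimulus; test concentration not given here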
Lefty1 = Lefty1 binders on small-molecule microarrays, primary screen, biochemical, small-molecule microarray, 635/667 nm fluorescence (AID 1139); conditions: small-molecule microarray binding, fluorescence 635/667; higher = more signal
[8] = system: wheat germ agglutinin (Triticum aestivum), Alexa647-labelled; assay: wheat germ agglutinin binders on compound microarrays, profiling panel, artefact control for SMM control-protein annotation, biochemical, small-molecule microarray, 635/667 nm fluorescence (AID 1140); conditions: WGA-A647 binding, 635 nm fluorescence, higher = more signal;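 note: score merges 667 nm feature emission with signal to noise over triplicate slides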
[9] = target: Luciferin 4-monooxygenase (Photinus pyralis) (UniProt P08659); assay: firefly luciferase enzyme inhibitors, primary screen, biochemical, luminescence, purified enzyme, 2006 set (AID 1141); conditions: SteadyGlo luminescence, 30 min, higher = more signal, called active from +8 up or from −8 down;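 note: cell-free assay with purified firefly luciferase at 100 ng per well in PBS; test concentration not given here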
Sequence of Luciferin 4-monooxygenase (Photinus pyralis) (P08659 whole entry, looked up): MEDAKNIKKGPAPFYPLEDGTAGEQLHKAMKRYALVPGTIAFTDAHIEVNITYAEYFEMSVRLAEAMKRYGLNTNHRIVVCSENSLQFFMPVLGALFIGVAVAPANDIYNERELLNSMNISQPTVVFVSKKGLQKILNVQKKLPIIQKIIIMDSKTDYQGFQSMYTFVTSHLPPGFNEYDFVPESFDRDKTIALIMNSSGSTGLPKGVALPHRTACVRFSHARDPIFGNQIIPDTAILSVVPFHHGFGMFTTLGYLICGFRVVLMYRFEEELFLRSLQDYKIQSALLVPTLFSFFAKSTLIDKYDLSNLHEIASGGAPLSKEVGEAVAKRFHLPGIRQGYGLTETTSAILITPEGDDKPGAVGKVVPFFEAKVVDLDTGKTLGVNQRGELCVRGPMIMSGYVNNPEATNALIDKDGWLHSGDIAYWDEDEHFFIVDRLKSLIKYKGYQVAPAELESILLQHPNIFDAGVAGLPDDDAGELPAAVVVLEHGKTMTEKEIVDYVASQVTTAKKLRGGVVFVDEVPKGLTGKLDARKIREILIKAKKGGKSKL

[10] = system: Wnt5a (protein binding on small-molecule microarray); assay: Wnt5a binders on small-molecule microarray, primary screen, biophysical, 635/667 nm fluorescence (AID 1142); conditions: 635 nm fluorescence, higher = more signal;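 note: fluorescence read at 667 nm with signal to noise per printed feature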
[11] = cell viability in Huh7 cells, primary screen, cytotoxicity control for HCV replication inhibitor project, CellTiter-Glo luminescence, basal, 48 h (AID 1143); conditions: Huh7 HCV replicon, higher = more signal, called active from +8 up or from −8 down;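 note: Huh7 hepatoma cells carrying a hepatitis C replication reporter with no stimulus; test concentration not given here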
[12] = P. aeruginosa biofilm formation inhibitors, primary screen, PAO1 strain, BacTiter-Glo luminescence, LB-PBS (AID 1144); conditions: 12 h, higher = more signal
[13] = CREB reporter modulators without forskolin, primary screen, cell-based, PC12, CRE-LacZ reporter, unstimulated (AID 1145); conditions: no forskolin, luminescence, 4.5 h, higher = more signal, called active from +8 up or from −8 down
[14] = CREB reporter modulators under forskolin, primary screen, cell-based, PC12, CRE-LacZ reporter, forskolin-stimulated (AID 1146); conditions: luminescence, 4.5 h, higher = more signal, called active from +8 up or from −8 down;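 note: PC12 cells with 6xCRE LacZ reporter stimulated by forskolin 10 µM; beta-galactosidase reporter signal reflecting CREB driven transcription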
[15] = target: Streptavidin (Streptomyces avidinii) (UniProt P22629); assay: streptavidin binders on small-molecule microarray, primary screen, artefact control for SMM compound annotation, biophysical, 635/667 nm fluorescence (AID 1147); conditions: streptavidin binding, higher = more signal;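 note: signal reflects streptavidin binding to arrayed compounds as a control protein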
Sequence of Streptavidin (Streptomyces avidinii) (P22629 whole entry, looked up): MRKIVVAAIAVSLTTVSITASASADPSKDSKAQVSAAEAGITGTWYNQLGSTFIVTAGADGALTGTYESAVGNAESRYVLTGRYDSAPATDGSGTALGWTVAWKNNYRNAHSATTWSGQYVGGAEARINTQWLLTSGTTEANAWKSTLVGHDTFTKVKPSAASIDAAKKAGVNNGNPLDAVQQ

[16] = small-molecule binders of probe aInhba, primary screen, biochemical, small-molecule microarray, 635/667 nm fluorescence (AID 1148); conditions: higher = more signal;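 note: score merges 667nm spot fluorescence with signal-to-noise for antibody binding to printed compounds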
Torsin-1A (Homo sapiens) [17] = target: Torsin-1A (Homo sapiens) (UniProt O14656); assay: torsin A binders from cell lysate, primary screen, small-molecule microarray, wild-type, 635/667 nm (AID 1149); conditions: COS7 hTOR1A-WT lysate, 635 nm fluorescence, higher = more signal
Sequence of Torsin-1A (Homo sapiens) (O14656 whole entry, looked up): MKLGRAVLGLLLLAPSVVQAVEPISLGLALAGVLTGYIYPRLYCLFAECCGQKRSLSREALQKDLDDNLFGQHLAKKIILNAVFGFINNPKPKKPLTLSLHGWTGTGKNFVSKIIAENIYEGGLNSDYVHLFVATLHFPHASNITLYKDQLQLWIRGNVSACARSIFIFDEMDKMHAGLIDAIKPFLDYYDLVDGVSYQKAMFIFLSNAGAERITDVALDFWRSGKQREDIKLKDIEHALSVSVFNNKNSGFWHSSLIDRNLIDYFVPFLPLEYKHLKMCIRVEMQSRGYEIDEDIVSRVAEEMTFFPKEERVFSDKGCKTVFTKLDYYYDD

Torsin-1A (Homo sapiens) [18] = target: Torsin-1A (Homo sapiens) (UniProt O14656); assay: small-molecule binders of mutant TOR1A in lysate, primary screen, cell lysate, small-molecule microarray, COS7 lysate, 635/667 nm fluorescence (AID 1150); conditions: COS7 hTOR1A mutant lysate, 635 nm fluorescence, higher = more signal;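 note: score pools 667 nm emission and signal to noise measuring lysate protein binding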
[19] = system: Sonic hedgehog protein (Shh); assay: small-molecule binders of Shh protein, primary screen, biochemical, small-molecule microarray, 635/667 nm fluorescence (AID 1151); conditions: small-molecule microarray binding, 635 nm fluorescence; higher = more signal;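 note: Shh protein binding to compounds spotted on small-molecule microarray slides; score combines spot fluorescence intensity with signal-to-noise across triplicate slides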

Compound | composite z-score [1] | composite z-score [2] | composite z-score [3] | composite z-score [4] | composite z-score [5] | composite z-score [6] | z-score [7] | composite z-score (Lefty1) | composite z-score [8] | z-score [9] | composite z-score [10] | z-score [11] | z-score [12] | z-score [13] | z-score [14] | composite z-score [15] | composite z-score [16] | composite z-score (Torsin-1A (Homo sapiens) [17]) | composite z-score (Torsin-1A (Homo sapiens) [18]) | composite z-score [19]
COC(=O)[C@@]1(Cc2ccc(F)cc2)[C@H]2c3cc(C(=O)N4CCCC4)n(CCc4ccc(OC)c(Br)c4)c3C[C@H]2CN1C(=O)c1ccccc1 | 2.45 | 1.22 | 1.32 | 0.831 | 1.08 | -0.705 | -1.58 | 0.265 | 1.38 | -0.0863 (inactive) | 0.375 | -3.82 (inactive) | 0.839 (inactive) | 0.0109 (inactive) | -1.14 (inactive) | 2.46 | 0.431 | 0.17 | 0.858 | -0.328
C#C[C@H](O[Si](C#CCCCCCC)(C(C)C)C(C)C)c1ccccc1 | 0.272 | 0.203 | -0.308 | -0.152 | 0.481 | -0.471 | -0.562 | 0.605 | -0.174 | 1.25 (inactive) | -0.348 | -0.0715 (inactive) | 0.0625 (inactive) | 0.353 (inactive) | 0.262 (inactive) | -0.0246 | -0.17 | 0.236 | 0.0769 | -0.102
C=CCC(OC(C)=O)[C@@H]1[C@@H](N(Cc2ccc(-c3cccc(C(F)(F)F)c3)o2)C(=O)Cc2ccc(OC)cc2)c2cc(OCCCO)ccc2N1C(=O)Cc1ccc(OC)cc1 (stereo not given in full) | -0.381 | -1.04 | -0.127 | -1.31 | 0.544 | 0.283 | 0.212 | -0.0334 | 0.0267 | 0.781 (inactive) | -0.294 | -3.06 (inactive) | -1.7 (inactive) | 0.484 (inactive) | 0.609 (inactive) | -1.01 | -0.154 | -2.51 | -1.2 | 0.514
CN(C)CCCN1C(=O)[C@@]2(c3ccc([N+](=O)[O-])cc3)CC(=O)N(C3CCCCC3)[C@@H]2c2ccc(CO)cc21 | 0.0598 | -1.05 | -0.042 | -0.916 | 0.0687 | 0.836 | -0.493 | -0.262 | 0.12 | 1.2 (inactive) | 0.131 | -1.79 (inactive) | -1.09 (inactive) | -0.464 (inactive) | -0.477 (inactive) | 0.161 | -0.101 | -0.954 | -0.288 | -0.93
O=[N+]([O-])c1ccc(C[n+]2ccc(CCCO)cc2)o1 | -0.0383 | 1.07 | 1.08 | 0.752 | 1.4 | 1.77 | -0.506 | 0.73 | 0.226 | -0.868 (inactive) | 0.98 | -1.22 (inactive) | 0.0757 (inactive) | 0.0026 (inactive) | 0.619 (inactive) | 1.15 | 0.189 | 0.153 | 0.263 | 1.06
